# Test results from PubChem BioAssay.
# Activity calls are given as the source filed them. Unless noted, how the calls were made is not given here.
# Columns and labels:
# [1] = anti-His antibody binders, primary screen, artefact control for SMM control protein annotation, biochemical, small-molecule microarray, 635 nm fluorescence (AID 1128); conditions: anti-His Alexa647 antibody binding, higher = more signal;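 further: score merges feature fluorescence with signal-to-noise for each printed compound spot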
# [2] = test system: Human papillomavirus type 1a E7 protein (residues 1-88); assay: HPV1a E7 small-molecule binders, primary screen, biochemical, small-molecule microarray, residues 1-88, 635 nm (AID 1129); conditions: small-molecule microarray binding, fluorescence 635 nm; higher = more signal
# [3] = molecular target: Focal adhesion kinase 1 (Homo sapiens) (UniProt Q05397); assay: small-molecule microarray binders of FAK, primary screen, biochemical, 635/667 nm fluorescence, BSA, DTT (AID 1130); conditions: PTK2 binding, 635 nm fluorescence, higher = more signal;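 further: composite of spot emission at 667 nm and signal to noise over triplicate slides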
# [4] = test system: Fibrinogen (Alexa647-labelled); assay: fibrinogen binders on compound microarrays, profiling panel, artefact control for SMM control-protein annotation, biochemical, small-molecule microarray, 635/667 nm fluorescence (AID 1131); conditions: fibrinogen-A647 binding fluorescence, higher = more signal;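 further: z-score merges 667 nm fluorescence with per-spot signal-to-noise over triplicate slides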
# [5] = molecular target: Follistatin (Homo sapiens) (UniProt P19883); assay: follistatin binders on small-molecule microarrays, primary screen, biochemical, small-molecule microarray, 635/667 nm fluorescence (AID 1132); conditions: FST binding, 635 nm fluorescence, higher = more signal
# [6] = molecular target: Fibroblast growth factor 2 (Homo sapiens) (UniProt P09038); assay: FGF2 binders on small-molecule microarrays, primary screen, biochemical, small-molecule microarray, 635/667 nm fluorescence (AID 1133); conditions: small-molecule microarray binding, FGF2, fluorescence 635/667; higher = more signal
# [7] = mitochondrial membrane potential change in A549 cells, profiling panel, cell-based, JC-1 fluorescence, basal, 24 h, 100 nL (AID 1138); conditions: higher = more signal;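 further: A549 lung adenocarcinoma cells under basal conditions with no added stimulus; test concentration not given here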
# [8] = test system: Lefty1; assay: Lefty1 binders on small-molecule microarrays, primary screen, biochemical, small-molecule microarray, 635/667 nm fluorescence (AID 1139); conditions: small-molecule microarray binding, fluorescence 635/667; higher = more signal
# [9] = test system: wheat germ agglutinin (Triticum aestivum), Alexa647-labelled; assay: wheat germ agglutinin binders on compound microarrays, profiling panel, artefact control for SMM control-protein annotation, biochemical, small-molecule microarray, 635/667 nm fluorescence (AID 1140); conditions: WGA-A647 binding, 635 nm fluorescence, higher = more signal;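 further: score merges 667 nm feature emission with signal to noise over triplicate slides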
# [10] = molecular target: Luciferin 4-monooxygenase (Photinus pyralis) (UniProt P08659); assay: firefly luciferase enzyme inhibitors, primary screen, biochemical, luminescence, purified enzyme, 2006 set (AID 1141); conditions: SteadyGlo luminescence, 30 min, higher = more signal, called active from +8 up or from −8 down;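 further: cell-free assay with purified firefly luciferase at 100 ng per well in PBS; test concentration not given here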
# [11] = test system: Wnt5a (protein binding on small-molecule microarray); assay: Wnt5a binders on small-molecule microarray, primary screen, biophysical, 635/667 nm fluorescence (AID 1142); conditions: 635 nm fluorescence, higher = more signal;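 further: fluorescence read at 667 nm with signal to noise per printed feature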
# [12] = cell viability in Huh7 cells, primary screen, cytotoxicity control for HCV replication inhibitor project, CellTiter-Glo luminescence, basal, 48 h (AID 1143); conditions: Huh7 HCV replicon, higher = more signal, called active from +8 up or from −8 down;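 further: Huh7 hepatoma cells carrying a hepatitis C replication reporter with no stimulus; test concentration not given here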
# [13] = P. aeruginosa biofilm formation inhibitors, primary screen, PAO1 strain, BacTiter-Glo luminescence, LB-PBS (AID 1144); conditions: 12 h, higher = more signal
# [14] = CREB reporter modulators without forskolin, primary screen, cell-based, PC12, CRE-LacZ reporter, unstimulated (AID 1145); conditions: no forskolin, luminescence, 4.5 h, higher = more signal, called active from +8 up or from −8 down
# [15] = CREB reporter modulators under forskolin, primary screen, cell-based, PC12, CRE-LacZ reporter, forskolin-stimulated (AID 1146); conditions: luminescence, 4.5 h, higher = more signal, called active from +8 up or from −8 down;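 further: PC12 cells with 6xCRE LacZ reporter stimulated by forskolin 10 µM; beta-galactosidase reporter signal reflecting CREB driven transcription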
# [16] = molecular target: Streptavidin (Streptomyces avidinii) (UniProt P22629); assay: streptavidin binders on small-molecule microarray, primary screen, artefact control for SMM compound annotation, biophysical, 635/667 nm fluorescence (AID 1147); conditions: streptavidin binding, higher = more signal;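 further: signal reflects streptavidin binding to arrayed compounds as a control protein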
# [17] = small-molecule binders of probe aInhba, primary screen, biochemical, small-molecule microarray, 635/667 nm fluorescence (AID 1148); conditions: higher = more signal;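 further: score merges 667nm spot fluorescence with signal-to-noise for antibody binding to printed compounds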
# [18] = molecular target: Torsin-1A (Homo sapiens) (UniProt O14656); assay: torsin A binders from cell lysate, primary screen, small-molecule microarray, wild-type, 635/667 nm (AID 1149); conditions: COS7 hTOR1A-WT lysate, 635 nm fluorescence, higher = more signal
# [19] = molecular target: Torsin-1A (Homo sapiens) (UniProt O14656); assay: small-molecule binders of mutant TOR1A in lysate, primary screen, cell lysate, small-molecule microarray, COS7 lysate, 635/667 nm fluorescence (AID 1150); conditions: COS7 hTOR1A mutant lysate, 635 nm fluorescence, higher = more signal;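 further: score pools 667 nm emission and signal to noise measuring lysate protein binding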
# [20] = test system: Sonic hedgehog protein (Shh); assay: small-molecule binders of Shh protein, primary screen, biochemical, small-molecule microarray, 635/667 nm fluorescence (AID 1151); conditions: small-molecule microarray binding, 635 nm fluorescence; higher = more signal;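 further: Shh protein binding to compounds spotted on small-molecule microarray slides; score combines spot fluorescence intensity with signal-to-noise across triplicate slides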
# Chain of Streptavidin (Streptomyces avidinii) (P22629 whole entry, looked up): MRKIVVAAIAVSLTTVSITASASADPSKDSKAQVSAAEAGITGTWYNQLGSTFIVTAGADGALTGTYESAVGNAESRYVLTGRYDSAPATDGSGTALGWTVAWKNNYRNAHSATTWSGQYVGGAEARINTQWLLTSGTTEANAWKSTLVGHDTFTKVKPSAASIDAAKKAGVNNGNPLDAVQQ
# Chain of Luciferin 4-monooxygenase (Photinus pyralis) (P08659 whole entry, looked up): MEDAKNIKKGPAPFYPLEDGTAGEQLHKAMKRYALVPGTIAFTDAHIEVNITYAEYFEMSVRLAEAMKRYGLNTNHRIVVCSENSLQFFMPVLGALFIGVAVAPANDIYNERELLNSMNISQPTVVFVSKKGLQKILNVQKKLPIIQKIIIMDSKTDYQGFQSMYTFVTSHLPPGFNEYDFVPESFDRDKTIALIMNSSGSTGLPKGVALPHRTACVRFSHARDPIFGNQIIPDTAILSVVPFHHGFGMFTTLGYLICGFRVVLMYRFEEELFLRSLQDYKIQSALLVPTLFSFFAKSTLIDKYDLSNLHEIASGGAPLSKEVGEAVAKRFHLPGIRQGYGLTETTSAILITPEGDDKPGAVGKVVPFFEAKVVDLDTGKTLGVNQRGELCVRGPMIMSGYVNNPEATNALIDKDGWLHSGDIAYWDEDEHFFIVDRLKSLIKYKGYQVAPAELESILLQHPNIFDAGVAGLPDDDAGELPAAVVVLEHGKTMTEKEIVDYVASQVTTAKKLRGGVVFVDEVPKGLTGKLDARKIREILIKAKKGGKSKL
# Chain of Torsin-1A (Homo sapiens) (O14656 whole entry, looked up): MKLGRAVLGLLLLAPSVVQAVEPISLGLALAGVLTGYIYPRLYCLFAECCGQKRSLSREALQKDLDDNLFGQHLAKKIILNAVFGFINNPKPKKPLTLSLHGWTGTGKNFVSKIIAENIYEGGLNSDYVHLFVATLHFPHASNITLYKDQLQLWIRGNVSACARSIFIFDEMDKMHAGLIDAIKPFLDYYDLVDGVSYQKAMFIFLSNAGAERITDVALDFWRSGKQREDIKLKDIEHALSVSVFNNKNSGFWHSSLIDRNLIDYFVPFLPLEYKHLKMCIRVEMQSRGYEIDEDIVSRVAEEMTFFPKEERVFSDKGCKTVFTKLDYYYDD
# Chain of Fibroblast growth factor 2 (Homo sapiens) (P09038 whole entry, looked up): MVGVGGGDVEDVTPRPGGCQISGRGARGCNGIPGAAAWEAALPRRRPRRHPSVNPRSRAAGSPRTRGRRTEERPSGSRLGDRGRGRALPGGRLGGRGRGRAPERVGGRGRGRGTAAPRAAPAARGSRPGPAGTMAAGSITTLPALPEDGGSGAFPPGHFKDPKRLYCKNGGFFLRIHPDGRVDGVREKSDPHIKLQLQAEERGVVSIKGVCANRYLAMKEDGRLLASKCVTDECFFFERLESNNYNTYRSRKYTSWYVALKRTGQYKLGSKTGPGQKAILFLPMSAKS
# Chain of Follistatin (Homo sapiens) (P19883 whole entry, looked up): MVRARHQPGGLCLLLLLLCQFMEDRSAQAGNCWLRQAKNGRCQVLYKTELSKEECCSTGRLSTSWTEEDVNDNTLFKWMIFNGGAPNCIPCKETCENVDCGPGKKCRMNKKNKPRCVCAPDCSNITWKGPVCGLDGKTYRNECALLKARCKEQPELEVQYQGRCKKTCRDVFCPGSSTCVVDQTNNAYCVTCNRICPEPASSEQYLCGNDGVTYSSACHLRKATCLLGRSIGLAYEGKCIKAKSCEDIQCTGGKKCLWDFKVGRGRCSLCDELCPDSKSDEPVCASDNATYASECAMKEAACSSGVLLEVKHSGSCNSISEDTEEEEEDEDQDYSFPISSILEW
# Chain of Focal adhesion kinase 1 (Homo sapiens) (Q05397 whole entry, looked up): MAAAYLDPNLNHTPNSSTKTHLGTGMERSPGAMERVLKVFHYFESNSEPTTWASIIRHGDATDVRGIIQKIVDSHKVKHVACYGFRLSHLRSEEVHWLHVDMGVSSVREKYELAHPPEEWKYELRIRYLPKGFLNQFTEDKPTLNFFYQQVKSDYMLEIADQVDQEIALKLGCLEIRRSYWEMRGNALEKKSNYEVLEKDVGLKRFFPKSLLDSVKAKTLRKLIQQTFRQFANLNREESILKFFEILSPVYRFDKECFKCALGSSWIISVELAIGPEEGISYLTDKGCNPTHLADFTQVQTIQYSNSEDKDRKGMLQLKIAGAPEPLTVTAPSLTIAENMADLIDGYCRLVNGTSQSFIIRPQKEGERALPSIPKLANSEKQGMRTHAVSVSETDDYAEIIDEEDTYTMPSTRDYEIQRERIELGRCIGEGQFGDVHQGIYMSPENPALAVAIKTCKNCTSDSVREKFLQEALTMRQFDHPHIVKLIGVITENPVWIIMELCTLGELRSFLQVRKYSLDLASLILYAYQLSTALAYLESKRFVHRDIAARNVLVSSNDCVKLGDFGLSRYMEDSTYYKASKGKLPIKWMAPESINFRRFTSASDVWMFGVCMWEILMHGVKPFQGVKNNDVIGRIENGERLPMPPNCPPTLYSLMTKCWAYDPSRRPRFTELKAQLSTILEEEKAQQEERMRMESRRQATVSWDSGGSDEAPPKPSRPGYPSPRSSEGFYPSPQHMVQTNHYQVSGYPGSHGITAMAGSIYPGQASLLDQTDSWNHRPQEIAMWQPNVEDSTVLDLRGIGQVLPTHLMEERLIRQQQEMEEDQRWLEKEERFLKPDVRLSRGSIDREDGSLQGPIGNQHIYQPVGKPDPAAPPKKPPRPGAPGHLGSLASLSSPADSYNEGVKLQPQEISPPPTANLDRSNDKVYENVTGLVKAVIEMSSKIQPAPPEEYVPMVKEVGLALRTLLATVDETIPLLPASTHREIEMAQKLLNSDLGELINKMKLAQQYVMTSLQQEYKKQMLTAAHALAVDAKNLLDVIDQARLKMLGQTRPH
Compound,composite z-score [1],composite z-score [2],composite z-score [3],composite z-score [4],composite z-score [5],composite z-score [6],z-score [7],composite z-score [8],composite z-score [9],z-score [10],composite z-score [11],z-score [12],z-score [13],z-score [14],z-score [15],composite z-score [16],composite z-score [17],composite z-score [18],composite z-score [19],composite z-score [20]
CCCNC(=O)[C@@]1(c2ccc([N+](=O)[O-])cc2)CC(=O)N(C2CCCCC2)[C@@H]1c1ccc(CO)cc1I,2.18,0.949,0.178,0.34,1.21,1.52,1.4,1.01,1.1,-0.424 (inactive),1.01,-4.24 (inactive),-0.326 (inactive),-0.682 (inactive),1.18 (inactive),0.277,0.306,0.224,0.451,1.85
O=C1c2ccccc2[C@](Cc2ccccc2I)(C(=O)NCCN2CCOCC2)[C@H](c2ccc(CO)cc2)N1Cc1ccccc1,0.0765,1.2,0.964,0.598,1.26,0.146,0.803,0.98,0.458,-0.0588 (inactive),0.265,-1.98 (inactive),0.536 (inactive),0.649 (inactive),0.413 (inactive),1.17,0.444,0.0373,0.802,1.21
COC(=O)[C@@]1(Cc2ccccc2)[C@H]2c3cc(C(=O)N4CCCC4)n(Cc4ccsc4Br)c3C[C@H]2CN1C(=O)c1ccccc1,1.6,1.23,0.619,0.789,0.647,-0.282,1.88,-0.524,1.25,1.79 (inactive),0.38,-3.12 (inactive),0.389 (inactive),0.201 (inactive),-0.813 (inactive),1.21,0.407,0.147,0.894,-1.01
COC(=O)C(CC#Cc1ccc2c(c1)[C@]1(C(=O)N2)[C@H](C(=O)O)[C@H]2C(=O)O[C@H](c3ccccc3)[C@H](c3ccccc3)N2[C@@H]1c1ccccc1OCCO)C(=O)OC,2.8,1.24,0.712,0.95,1.18,0.838,-1.01,0.976,1.18,-3.09 (inactive),0.193,-1.66 (inactive),-0.292 (inactive),0.899 (inactive),2.92 (inactive),0.678,0.36,1.04,0.829,1.41
CCOc1cc(C(O)C2C=CC3C(=O)N(C4CCCCC4)C(=O)C3N2Nc2ccc(OC)cc2)ccc1O (stereo not given),0.675,1.19,0.903,0.705,0.846,-0.0785,0.786,0.225,0.686,-0.0537 (inactive),0.0751,-1.26 (inactive),-0.855 (inactive),0.276 (inactive),-1.51 (inactive),1.43,0.0808,0.705,1.17,-0.207
CC(C)C(=C=CC[C@H](O)c1ccc(OCCO)cc1)C[C@H](O)c1cc(Cl)cc(Cl)c1O,2.46,1.09,-0.0133,0.134,0.996,1.09,1.78,1.22,0.539,-1.78 (inactive),0.0991,-3.24 (inactive),0.0919 (inactive),7.76 (inactive),-0.457 (inactive),0.122,0.153,0.895,0.656,1.71
Cc1ccc(F)cc1S(=O)(=O)N[C@@H]1CCN(Cc2ccc(OC(C)C)cc2)C1,0.111,-1.37,-0.425,-0.907,-0.235,0.47,1.14,-0.177,-1.28,0.0358 (inactive),-0.0943,-3.86 (inactive),0.816 (inactive),1.76 (inactive),0.524 (inactive),-0.293,-0.341,0.277,0.719,-0.0003
C=CCC(OC(C)=O)[C@@H]1[C@@H](N(Cc2cc3ccccc3o2)C(=O)c2ccc(C)cc2)c2cc(OCCCO)ccc2N1C(=O)Cc1ccc2ccccc2c1 (stereo not given in full),-0.631,-0.627,0.105,-0.638,0.119,-0.421,1.91,-0.281,-0.152,-1.72 (inactive),-0.109,0.218 (inactive),-0.956 (inactive),2.37 (inactive),-0.072 (inactive),-0.172,-0.0523,-0.0509,-0.0619,0.0781
CCOC(=O)C[C@H]1[C@H](OC(=O)c2ccc(C(=O)c3ccccc3)cc2)[C@@H](NC(=O)c2ccc3ccccc3c2)c2cc(OCCCO)ccc2N1C(=O)c1ccccc1,0.405,1.13,0.287,0.73,0.599,0.436,0.315,1.14,1.1,-0.204 (inactive),0.173,-0.0506 (inactive),-0.0382 (inactive),0.0777 (inactive),-0.506 (inactive),0.849,-0.105,0.196,0.321,0.867
O=C(CS)NCCCCCCNC(=O)[C@@H]1C[C@@H]2C(=O)N3CCC[C@H]3C(=O)N2[C@@H]1c1cccc(OCCO)c1,0.824,1.13,0.459,0.642,1.1,1.59,0.503,0.361,0.832,-0.681 (inactive),0.939,-0.497 (inactive),-1.05 (inactive),-1.35 (inactive),-1.07 (inactive),0.283,-0.128,1.19,1.34,1.7
